The values that follow come from PubChem BioAssay AID651956 (Broad Institute, 2012).

Potency and affinity values are given separately. Inconclusive results are not listed. Entries that show only a call come without a potency. Active and inactive are the calls of the source.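 Rule for the calls: active = in every test run, a fitted half-maximal concentration for signal decrease at or below twice the highest tested concentration; inconclusive = runs disagree, flat 30 to 70% decrease, or poor fit; inactive = the rest.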

The assay is described as follows: miR-122 activators in hepatoma reporter cells, dose response, cell-based, Huh7 psiCHECK-miR122, Renilla luciferase, cherry-picked (AID 651956).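 Note: Renilla luciferase from a miR-122 sensor reporter so lower signal means miR-122 activation.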 Conditions: 48 h; series mostly up to 35 µM.
Consider `CO[C@@H]1CN(C)C(=O)c2ccc(NC(=O)c3nc4ccccc4s3)cc2OC[C@H](C)N(Cc2cccnc2)C[C@H]1C`, for which the outcome was inactive.
`CC(=O)N(C)C[C@@H]1[C@@H](c2ccc(-c3cccc(C#N)c3)cc2)[C@H](CO)N1C(C)=O`: the call was inactive.
As for `COC(=O)C[C@H]1CC[C@H]2[C@H](COc3ccc(NC(=O)c4cccc(F)c4)cc3C(=O)N2C)O1`, the result was inactive.
`COc1ccc(-c2c(-c3ccccc3)c(C(=O)C(=O)NCCCN(C)C)n3ccc4cc(OC)c(OC)cc4c23)cc1OC`: the call was inactive.
Consider `CN1C(=O)c2cc(NC(=O)c3cccs3)ccc2OC[C@H]2O[C@H](CC(=O)NCCN3CCCCC3)CC[C@H]21`, for which the result was inactive.
For the compound `CC(=O)c1ccc(Nc2nc3ccc(C)cc3n3cnnc23)cc1`, the outcome was inactive.
As for `COc1cccc(CNC(=O)C[C@@H]2CC[C@@H]3[C@H](COc4ccc(NC(C)=O)cc4C(=O)N3C)O2)c1`, the compound was classed as inactive.
To `O=C(c1ccccc1)N1C[C@H]2[C@@H](c3ccccc31)[C@@H](CO)N2C(=O)CN1CCOCC1` belongs “inactive”.
As to `C/C=C/c1ccc([C@H]2[C@@H](CO)N[C@@H]2CN(CC(C)C)C(=O)c2ccccn2)cc1`, the call was inactive.
In the case of `C[C@@H]1CN([C@@H](C)CO)S(=O)(=O)c2ccc(C#Cc3ccccc3F)cc2O[C@H]1CN(C)C(=O)c1ccc2c(c1)OCO2`, the call was inactive.
On to `CCCC(=O)Nc1ccc2c(c1)C(=O)N(C)[C@@H]1CC[C@H](CC(=O)NCc3cccc(F)c3)O[C@H]1CO2`, for which the compound was called inactive.
To `CN1C(=O)c2cc(NS(=O)(=O)c3cccc(F)c3)ccc2OC[C@H]2O[C@@H](CC(=O)NCCN3CCCCC3)CC[C@H]21` belongs “inactive”.
